# From the supplement of paper PMC11732987, “Enantioselective OTUD7B fragment discovery through chemoproteomics screening and high-throughput optimisation” (Communications Chemistry, 2025)
# Unmarked numbers belong to inactive results.
# Tests used:
# Experiment in all cases: log2 ratio of Biotin-Ahx-Ub-VS probe labelling (fragment/DMSO); higher = less target engagement (more negative = stronger competition), active = hit call of the paper (q ≤ 0.05, log2 ratio ≤ -1)
# Settings in all cases: compound concentration: 200 uM; treatment time: 3 h
# OTUD6B = target: T1, OTUD6B (UniProt Q8N6M0)
# T1 sequence (whole entry): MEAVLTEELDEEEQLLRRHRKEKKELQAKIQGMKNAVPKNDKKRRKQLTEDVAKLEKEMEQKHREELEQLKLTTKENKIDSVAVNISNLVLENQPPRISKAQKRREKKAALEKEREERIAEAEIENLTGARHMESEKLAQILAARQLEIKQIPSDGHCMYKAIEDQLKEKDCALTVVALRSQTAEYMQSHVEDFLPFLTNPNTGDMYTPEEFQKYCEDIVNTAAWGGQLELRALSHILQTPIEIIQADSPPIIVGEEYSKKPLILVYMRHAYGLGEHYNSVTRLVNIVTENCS
# Method in brief: (§1)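 Fragment (200 µM) or vehicle was incubated for 3 h with triplicate HEK293T lysate samples of 495 µg, which were then treated with Biotin-Ahx-Ub-VS at 0.5 µM final for 1 h. Labelled DUBs were enriched on NeutrAvidin, digested with LysC and trypsin, and analysed by diaPASEF LC-MS/MS. Values are average log2 fragment/vehicle ratios from an unpaired t-test on global-median-normalised Spectronaut label-free quantities, using proteins with ≥2 unique peptides.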
# OTUD7B = target: T2, OTUD7B (UniProt Q6GQQ9)
# T2 sequence (whole entry): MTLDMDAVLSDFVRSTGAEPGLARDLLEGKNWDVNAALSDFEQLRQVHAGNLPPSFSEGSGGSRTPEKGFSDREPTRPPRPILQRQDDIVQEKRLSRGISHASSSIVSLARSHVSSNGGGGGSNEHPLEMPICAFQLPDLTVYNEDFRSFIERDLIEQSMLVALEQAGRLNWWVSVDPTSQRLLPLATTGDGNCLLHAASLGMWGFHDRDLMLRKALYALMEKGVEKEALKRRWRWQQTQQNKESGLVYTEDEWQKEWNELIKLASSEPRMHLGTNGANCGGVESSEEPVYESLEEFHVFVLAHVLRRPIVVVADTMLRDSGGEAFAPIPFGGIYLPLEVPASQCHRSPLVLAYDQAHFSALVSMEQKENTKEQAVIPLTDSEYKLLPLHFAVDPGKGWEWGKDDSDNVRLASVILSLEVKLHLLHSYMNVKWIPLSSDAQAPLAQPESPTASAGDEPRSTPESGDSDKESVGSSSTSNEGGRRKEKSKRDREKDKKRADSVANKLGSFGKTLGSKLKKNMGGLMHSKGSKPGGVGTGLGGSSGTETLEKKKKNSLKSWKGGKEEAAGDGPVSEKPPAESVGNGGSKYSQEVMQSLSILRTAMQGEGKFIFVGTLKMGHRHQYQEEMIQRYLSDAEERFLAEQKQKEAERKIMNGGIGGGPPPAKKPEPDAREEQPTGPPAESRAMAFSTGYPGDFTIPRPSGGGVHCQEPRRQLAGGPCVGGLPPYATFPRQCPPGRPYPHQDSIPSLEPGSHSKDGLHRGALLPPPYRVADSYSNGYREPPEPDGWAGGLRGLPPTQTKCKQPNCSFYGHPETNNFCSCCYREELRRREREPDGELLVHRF
# Method in brief: as §1
# PRPF8 = PRPF8 (UniProt Q6P2Q9)
# Method in brief: as §1
# PSMD7 = target: T3, PSMD7 (UniProt P51665)
# T3 sequence (whole entry): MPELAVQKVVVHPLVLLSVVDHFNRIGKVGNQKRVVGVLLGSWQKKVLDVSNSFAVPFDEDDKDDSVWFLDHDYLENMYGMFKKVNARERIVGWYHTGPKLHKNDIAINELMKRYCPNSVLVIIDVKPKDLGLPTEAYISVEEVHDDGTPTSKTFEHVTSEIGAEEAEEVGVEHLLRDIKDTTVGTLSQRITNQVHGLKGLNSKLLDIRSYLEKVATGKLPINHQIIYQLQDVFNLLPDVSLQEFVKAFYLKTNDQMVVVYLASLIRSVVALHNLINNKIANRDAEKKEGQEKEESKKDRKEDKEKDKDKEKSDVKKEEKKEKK
# Method in brief: as §1
# UCHL1 = UCHL1 (UniProt P09936)
# Sequence of UCHL1 (P09936 whole entry, looked up): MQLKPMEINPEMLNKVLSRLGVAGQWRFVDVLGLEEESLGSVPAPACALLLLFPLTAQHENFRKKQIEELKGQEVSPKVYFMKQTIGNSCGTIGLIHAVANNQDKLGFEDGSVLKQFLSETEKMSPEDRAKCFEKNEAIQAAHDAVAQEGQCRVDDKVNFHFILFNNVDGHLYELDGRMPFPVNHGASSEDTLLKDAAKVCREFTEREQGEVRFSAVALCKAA
# Method in brief: as §1
# UCHL3 = target: T4, UCHL3 (UniProt P15374)
# T4 sequence (whole entry): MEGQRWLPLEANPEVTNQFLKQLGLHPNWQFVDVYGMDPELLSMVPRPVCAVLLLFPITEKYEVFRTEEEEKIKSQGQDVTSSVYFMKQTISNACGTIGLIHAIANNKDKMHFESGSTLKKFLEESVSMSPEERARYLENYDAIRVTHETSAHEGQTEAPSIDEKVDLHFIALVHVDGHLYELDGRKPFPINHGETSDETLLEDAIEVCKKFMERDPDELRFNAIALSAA
# Method in brief: as §1
# UCHL5 = target: T5, UCHL5 (UniProt Q9Y5K5)
# T5 sequence (whole entry): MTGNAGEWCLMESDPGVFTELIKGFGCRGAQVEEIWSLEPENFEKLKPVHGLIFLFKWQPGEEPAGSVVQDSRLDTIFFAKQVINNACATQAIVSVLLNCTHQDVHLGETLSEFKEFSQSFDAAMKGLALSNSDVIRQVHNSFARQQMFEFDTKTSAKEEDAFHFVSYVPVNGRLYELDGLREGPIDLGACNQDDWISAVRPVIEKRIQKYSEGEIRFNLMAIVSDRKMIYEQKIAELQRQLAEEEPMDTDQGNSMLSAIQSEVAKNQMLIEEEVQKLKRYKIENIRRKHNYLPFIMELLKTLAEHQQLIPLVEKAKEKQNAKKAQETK
# Method in brief: as §1
# USP10 = USP10 (UniProt Q14694)
# Sequence of USP10 (Q14694 whole entry): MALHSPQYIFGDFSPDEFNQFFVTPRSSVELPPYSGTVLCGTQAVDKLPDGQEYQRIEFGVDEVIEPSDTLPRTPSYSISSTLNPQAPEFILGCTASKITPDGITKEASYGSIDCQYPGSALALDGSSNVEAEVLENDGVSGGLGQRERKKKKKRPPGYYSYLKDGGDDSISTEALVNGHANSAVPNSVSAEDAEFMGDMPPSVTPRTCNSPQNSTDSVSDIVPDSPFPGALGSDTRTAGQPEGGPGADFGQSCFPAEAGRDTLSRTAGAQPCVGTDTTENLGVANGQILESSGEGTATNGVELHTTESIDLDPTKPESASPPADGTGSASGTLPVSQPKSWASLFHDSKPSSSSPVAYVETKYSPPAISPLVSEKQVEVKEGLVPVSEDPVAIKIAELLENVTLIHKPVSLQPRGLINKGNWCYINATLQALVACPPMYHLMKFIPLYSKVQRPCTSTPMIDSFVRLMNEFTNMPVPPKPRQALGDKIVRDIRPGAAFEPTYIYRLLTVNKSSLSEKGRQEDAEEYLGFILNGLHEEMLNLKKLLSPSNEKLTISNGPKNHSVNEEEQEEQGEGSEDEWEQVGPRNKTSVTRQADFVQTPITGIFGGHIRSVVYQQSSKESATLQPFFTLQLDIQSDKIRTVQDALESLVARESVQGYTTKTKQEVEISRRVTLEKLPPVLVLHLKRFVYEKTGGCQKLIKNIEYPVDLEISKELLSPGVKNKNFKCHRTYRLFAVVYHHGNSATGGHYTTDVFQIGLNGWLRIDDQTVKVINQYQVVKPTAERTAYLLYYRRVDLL
# Method in brief: as §1
# USP15 = target: T6, USP15 (UniProt Q9Y4E8)
# T6 sequence (whole entry): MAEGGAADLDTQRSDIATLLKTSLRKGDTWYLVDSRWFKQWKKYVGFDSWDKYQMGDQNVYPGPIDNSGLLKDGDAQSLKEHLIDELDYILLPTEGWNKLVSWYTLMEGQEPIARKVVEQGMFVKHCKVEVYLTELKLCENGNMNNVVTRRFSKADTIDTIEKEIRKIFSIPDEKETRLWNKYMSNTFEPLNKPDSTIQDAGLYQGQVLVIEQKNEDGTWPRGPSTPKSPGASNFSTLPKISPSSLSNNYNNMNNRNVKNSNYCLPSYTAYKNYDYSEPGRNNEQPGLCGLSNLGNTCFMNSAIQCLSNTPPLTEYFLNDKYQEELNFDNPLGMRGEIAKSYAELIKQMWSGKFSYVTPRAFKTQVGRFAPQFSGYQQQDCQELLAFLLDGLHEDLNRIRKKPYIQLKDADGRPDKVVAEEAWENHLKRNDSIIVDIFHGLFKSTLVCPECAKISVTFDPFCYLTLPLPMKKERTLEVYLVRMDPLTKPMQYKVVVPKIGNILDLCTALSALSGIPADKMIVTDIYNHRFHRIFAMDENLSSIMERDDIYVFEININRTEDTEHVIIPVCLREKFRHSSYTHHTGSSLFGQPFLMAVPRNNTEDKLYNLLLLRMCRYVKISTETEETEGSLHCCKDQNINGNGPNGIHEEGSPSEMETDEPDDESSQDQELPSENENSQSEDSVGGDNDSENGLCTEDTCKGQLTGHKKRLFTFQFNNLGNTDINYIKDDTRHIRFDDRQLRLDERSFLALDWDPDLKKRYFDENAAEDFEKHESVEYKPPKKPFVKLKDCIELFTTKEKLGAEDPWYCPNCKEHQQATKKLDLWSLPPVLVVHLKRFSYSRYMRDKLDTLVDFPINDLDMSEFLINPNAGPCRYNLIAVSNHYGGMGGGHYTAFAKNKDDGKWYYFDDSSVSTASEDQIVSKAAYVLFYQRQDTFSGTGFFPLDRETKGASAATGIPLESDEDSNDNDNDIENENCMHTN
# Method in brief: as §1
# USP16 = USP16 (UniProt Q9Y5T5)
# Sequence of USP16 (Q9Y5T5 whole entry, looked up): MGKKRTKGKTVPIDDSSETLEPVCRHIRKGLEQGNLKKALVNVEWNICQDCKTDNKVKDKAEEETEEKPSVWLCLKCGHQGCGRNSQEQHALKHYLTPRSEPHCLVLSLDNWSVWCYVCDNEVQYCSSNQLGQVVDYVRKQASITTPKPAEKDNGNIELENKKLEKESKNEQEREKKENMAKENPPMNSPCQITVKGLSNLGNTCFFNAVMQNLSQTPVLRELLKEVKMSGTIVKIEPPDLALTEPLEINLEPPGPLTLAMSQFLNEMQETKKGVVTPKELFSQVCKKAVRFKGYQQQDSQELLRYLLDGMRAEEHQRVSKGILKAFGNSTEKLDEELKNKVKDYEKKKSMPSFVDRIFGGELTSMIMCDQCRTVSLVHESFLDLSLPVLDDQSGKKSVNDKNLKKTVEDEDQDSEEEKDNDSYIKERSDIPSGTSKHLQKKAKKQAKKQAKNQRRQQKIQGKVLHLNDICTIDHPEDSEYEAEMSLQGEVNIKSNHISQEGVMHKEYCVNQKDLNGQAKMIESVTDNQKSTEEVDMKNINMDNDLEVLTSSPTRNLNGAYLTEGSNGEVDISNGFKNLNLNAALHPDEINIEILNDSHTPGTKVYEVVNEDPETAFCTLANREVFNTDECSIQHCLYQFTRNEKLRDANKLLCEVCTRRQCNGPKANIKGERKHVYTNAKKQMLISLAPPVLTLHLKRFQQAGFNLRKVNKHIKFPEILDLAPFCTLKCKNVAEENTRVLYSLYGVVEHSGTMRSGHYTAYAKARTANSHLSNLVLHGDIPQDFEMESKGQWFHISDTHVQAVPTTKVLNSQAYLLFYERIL
# Method in brief: as §1
smiles,measurement,setting,value
Cc1ccc(N(CCC#N)C(=O)CCl)cc1C,log2 ratio of Biotin-Ahx-Ub-VS probe labelling,OTUD6B,-0.133
same,log2 ratio of Biotin-Ahx-Ub-VS probe labelling,OTUD7B,-1.99 (active)
same,log2 ratio of Biotin-Ahx-Ub-VS probe labelling,PRPF8,0.0257
same,log2 ratio of Biotin-Ahx-Ub-VS probe labelling,PSMD7,-0.41
same,log2 ratio of Biotin-Ahx-Ub-VS probe labelling,UCHL1,-1.31 (active)
same,log2 ratio of Biotin-Ahx-Ub-VS probe labelling,UCHL3,0.292
same,log2 ratio of Biotin-Ahx-Ub-VS probe labelling,UCHL5,-0.157
same,log2 ratio of Biotin-Ahx-Ub-VS probe labelling,USP10,-0.00551
same,log2 ratio of Biotin-Ahx-Ub-VS probe labelling,USP15,-0.234
same,log2 ratio of Biotin-Ahx-Ub-VS probe labelling,USP16,-0.0509
